# Source: PubChem (National Center for Advancing Translational Sciences (NCATS))
# Pf Dd2 growth – inhibitors of Plasmodium falciparum Dd2 growth | P. falciparum Dd2 growth, SYBR Green, 72 h | Potency, µM (series often up to 28.9 µM), inactives show top-dose activity, negative = inhibition, most hits filed as inhibitors | 120,000 compounds, 4.3% hits | AID 1347417; active means well fitted inhibition curve with a large enough effect;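 further: plate controls were DMSO vehicle for no effect and reference drug for full effect; nearly all actives have a fitted effect of over 65% in size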
#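 Infected erythrocytes (Dd2, 0.3% parasitemia, 2.5% hematocrit final) are added to compound in RPMI-1640/Albumax II medium, grown 72 h at 37C in low oxygen, then lysed with saponin/Triton-X containing SYBR Green and read by fluorescence.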
# The depositor's hits bear a star; i = inactive; ! = repeats disagree; [ ] = dose if it differs, or a comment. The entries come from a sample that favours hits as a whole. Potency means the concentration at half of the fitted maximal effect.
SMILES,Pf Dd2 growth
CN1C[C@@H](NC(=O)c2ccc3c(c2)OCO3)C[C@H]1c1nc(-c2ccc(Cl)cc2)no1,10µM*
O=C(CN1CCN(c2nc3ncccc3o2)CC1)c1cccc(Cl)c1,-6.7%
O=C1NCCCC12CCN(Cc1cccc(C(F)(F)F)c1F)C2 (stereo not drawn),-20.1%
O=C(NCCc1ccc(Cl)cc1)c1ccc(Nc2nc3ccccc3n3nnnc23)cc1,-26.6%
COc1cccc([S+](=O)([O-])N2CCC3(CC(C(C)C)=NO3)C2)c1 (stereo not drawn),1.3%
Cc1c(C(C)NC(=O)C(=O)c2ccco2)cnn1-c1cccc2ccccc12 (stereo not drawn),23.4%
O=S(=O)(c1cccs1)N1CCC(c2nc(CCOc3ccc(F)cc3)no2)C1 (stereo not drawn),i
COc1ccc(NC(=O)C2=NO[C@@H]3CN(c4cccnc4)C[C@H]23)cc1,-2.1%[44.1 µM]
COc1ccc(C(=O)Nc2ccc([C@@H](O)[C@H]3COCC(=O)N3Cc3ccccc3F)cc2)cc1,i
CCc1cc(=O)n(CC(=O)Nc2ccc(C)c(Cl)c2)c(N2CCOCC2)n1,-11.4%
Cc1ccc(C)c(NC(=O)c2nnn(CC(=O)Nc3cccc(C)c3C)c2N)c1,2.4%
CCOc1ccc(S(=O)(=O)N(CC(=O)NCc2ccccc2OC)c2ccccc2)cc1,8.6%
COC[C@@H]1CN(C(=O)CCn2cccn2)C[C@H]1c1ccncc1,19.3%
CCc1ccc(C2=CC(c3cccc(OC)c3OC)n3c(nc4ccccc43)N2)cc1 (stereo not drawn),8.91µM*
O=C(NCCCc1ccccc1)C1(CCO)CCN(c2ncccn2)C1 (stereo not drawn),i
CCOc1ccc(-n2c(-c3ccccc3)c(C)n3c4c(=O)n(C)c(=O)n(C)c4nc23)cc1,-7.4%
CC(=O)N1CCc2c(sc3c2c(=O)n(-c2ccccc2C)c(=O)n3CC(=O)c2ccccc2)C1,-3.7%
O=C(c1ccc2ccccc2n1)N1CCN(C(=O)c2nnn3c2COC(c2ccccc2)C3)CC1 (stereo not drawn),6.31µM*
O=[S+]1([O-])NCC2(CCN(Cc3ccccn3)CC2)Oc2ncccc21,i
CN(C)C(=O)N1CCC(c2nc(C3CCOC3)no2)CC1 (stereo not drawn),8.2%
COc1cccc(OCc2cc(C(=O)NC(CO)CO)n[nH]2)c1,-4.3%
COc1ccc(C(=O)Nc2c(C(=O)c3ccc(F)cc3)oc3ccccc23)cc1,55.5%
N#Cc1cccc(C(=O)NCC(=O)N2CCCCCCNC(=O)CC2c2ccccc2)c1 (stereo not drawn),-23.1%
CN(C)c1ccc2ncc(Nc3cc(F)cc(N4CCOCC4)c3)n2n1,10µM*
CCc1cccc(C)c1Nc1c(-c2ccc(F)cc2)nc2sccn12,-26.7%
SMILES,Pf Dd2 growth
CN(Cc1ccccc1)C1CCOC2(CCN(C(=O)NC3CCCC3)CC2)C1 (stereo not drawn),6.31µM*
Cc1nc(N2CCCCC2)n(CC(=O)Nc2ccc(Br)cc2F)c(=O)c1C,i
COCC(=O)N1CCCC(C(=O)N2CCC(OCc3ccccc3)CC2)C1 (stereo not drawn),-9.3%
Cc1cccc(S(=O)(=O)c2cn(C)c3cc(N4CCN(c5ccccc5)CC4)c(F)cc3c2=O)c1,40.8%
CCOC(=O)C1CCN(S(=O)(=O)c2cc3c4c(c2)C(C)C(=O)N4CCC3)CC1 (stereo not drawn),i
COc1cc(OCc2ccccc2)ccc1CN1C[C@@H]2CCN[C@@H]2C1,10µM*
CCc1cc(C(=O)N2CCCC(c3nnc(Cn4ccnc4)n3C)C2)ccn1 (stereo not drawn),-11.0%
O=C(Nc1cc(F)ccc1F)C1CN(S(=O)(=O)c2cccnc2)CC12CCCCC2 (stereo not drawn),-20.2%
O=C(C1CCCC1)N1CC2(CCCN(Cc3ccc(Cl)cc3)C2)Cc2ccccc21 (stereo not drawn),12.6µM*
COc1cccc(CC(=O)N2CCC3(CC2)CC(N(C2CC2)S(C)(=O)=O)CCO3)c1 (stereo not drawn),i
O=c1c(S(=O)(=O)c2ccc(Cl)cc2)cn(Cc2ccc(F)cc2)c2ccc(F)cc12,11.2µM*
CC1=C(C(=O)Nc2ccc(C)cc2C)C(c2cccn2C)n2ncnc2N1 (stereo not drawn),10.2%
O=C1NCc2ccccc2CC12CCCN2Cc1ccc(Cl)s1 (stereo not drawn),10µM*
CCN(CCCNC(=O)c1cc2c(=O)[nH]c3ccc(C)cc3c2s1)Cc1ccccc1,7.94µM*
CN1C(=O)CO[C@H](c2ccc(NC(=O)c3cccnc3)cc2)[C@H]1CO,14.6%[44.1 µM]
C=CCNC(=O)C(NC(=O)c1cccc(OC)c1)C1CCN(C(=O)C2CCCC2)CC1 (stereo not drawn),i
COc1cccc(S(=O)(=O)N2CC3(C2)C(=O)Nc2ccccc23)c1,-0.4%
Cc1ncc2c(n1)C[C@@H]1CC[C@H]2N1C(=O)c1cccs1,-6.8%
COCc1nc(CCNS(=O)(=O)c2ccc(OC)cc2)no1,64.0%
O=C(Nc1ccc(-c2nnc3n2CCCC3)cc1)c1nccc2ccccc12,-7.6%
CCOC(=O)C[C@@H]1C[C@@H](C(C)C)[C@H](CNC(=O)C2CC2)C=C1C,-15.9%[44.1 µM]
O=C(O)c1cc(-c2ccc3c(c2)OCCO3)cc(S(=O)(=O)N2CCOCC2)c1,8.2%
O=C(c1cnccn1)N1CCC2(CC1)NC(=O)N(Cc1cccc(Cl)c1)C2=O,i
O=C(c1ccc(Cl)cc1)N1CC2(CCN(Cc3cccnc3)CC2)Cc2ccccc21,-26.5%
Cc1ccc(N2CC(c3noc(-c4cccc(N(C)C)c4)n3)CC2=O)cc1 (stereo not drawn),-23.0%
SMILES,Pf Dd2 growth
CCc1ccc(OCCCn2c(-c3ccc(Cl)cc3)nc3ccccc3c2=O)cc1,27.2%
COc1ccc(OCC2c3cc(OC)c(OC)cc3CCN2C(=O)COc2ccc(Cl)cc2Cl)cc1 (stereo not drawn),10µM*
Cc1ccc(S(=O)(=O)c2cn(CC(=O)Nc3ccc(Cl)cc3)c3ccc(F)cc3c2=O)cc1C,i
COc1ccc(CCNC(=O)c2cccc(Nc3nc4ccccc4nc3-n3nc(C)cc3C)c2)cc1OC,-14.1%
CN1CC(=O)N(c2ccc(Cl)cc2)Cc2c(NC3CCNCC3)ncnc21,3.4%
CC(=O)NCc1ccc(-c2cc(NC3CCCC3)nc3[nH]ccc23)nc1,-24.1%
CCOC(=O)c1cc(-c2ccccc2)n(-c2cccc(C(=O)Nc3cccc(C)c3)c2)c1C,11.2µM*
CC(C)(C)NC(=O)C[C@@H]1CCNC[C@@H]1Cc1cc(-c2ccc(C(C)(C)C)cc2)on1,3.98µM*
Cc1ccc(CN2C(=O)[C@@H]3C[C@@H](O)CN3C3(CN(Cc4ccc(F)cc4)C3)C2=O)o1,14.1µM*
O=C1N(C2CCN(Cc3ccncc3F)CC2)C(c2ccncc2)C12CCCCC2 (stereo not drawn),-23.7%
CCC(CNc1nc(CCN)nc2ccccc12)N(C)CC (stereo not drawn),i
Cc1ccc(NC(=O)[C@H](CSCc2ccccc2)N2Cc3ccccc3C2=O)cc1,i
COC[C@H]1C[C@@H](NC(=O)Nc2ccccc2)[C@H](O)[C@@H]1O,19.8%[44.1 µM]
CCOc1cccc(CNc2ncncc2-c2nc(-c3ccccc3)no2)c1,-11.4%
Cc1noc(-c2cccc(OC3CN(S(=O)(=O)c4c(C)noc4C)C3)c2)n1,-15.7%[5.79 µM]
COCCn1c(=O)n([C@H]2CCCN(C(=O)C3CCCCC3)C2)c2ncccc21,-12.0%
CC(C)CCN(C1CCOCC1)C1CCN(S(=O)(=O)c2cccnc2)CC1,10µM*
CCNC(=O)[C@@H]1C[C@@H](NC(=O)Cn2nc(C)cc2N)CN1C1CCOCC1,0.8%
CCCNC(=O)N(C1CCOCC1)C1CCN(C(=O)c2ccsc2)CC1,3.8%
CN(C)CCNC(=O)c1n[nH]c2c1CN(C(=O)c1cc(F)ccc1F)CC2,-21.3%
